Measurements taken from the supplement of paper PMC6555819.

Tested on: PXR:RXRa (NR concentration 270 nM, RXRa partner concentration 90 nM)
Test: PBM binding z-score (relative to random genomic background probes); higher = stronger binding; sequences stand for … in GC…GCGATTGACAGCGTAGAATGAAGG
Outline: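 Scanned fluorescence from custom Agilent 4×180K protein-binding microarrays was regression-normalized. Binding z-scores use random background probes as reference. Ligand-free nuclear receptor dimers were incubated on the arrays for 1 h and detected with antibodies against each partner (one per run).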

Row | Sequence | PBM binding z-score
1 | TCGAGTAGGTTAGGGGCATGCAGAATGGCGTCGA | 0.108
2 | TCATATAGGTGAAGGTGAAAGTCGAACGATATGA | 0.448
3 | GCGACCGGGGCAAAGCAGGTTACCATAAGGTTGG | 0.857
4 | CAGACTGGGGCAAGGTTACCATAACGCACAGCCA | 0.474
5 | CCTAGTTGGTCTAGGTCACACACGCTATAGGTAC | 1.4
6 | ATATGTAGGTTATCGGGTCATTCCGTTTGCGCAT | 3.12
7 | CCTAACAGGCCAATCTGGGTCACTCAAGGCTTGA | 1.3
8 | CCTAGCAGGCCAGGGTCACTCGAGCATTTCGCTT | 2.32
9 | CAAACTAGGTCGCGAAAGGTCAAAGTCGAATGAC | 6.52
10 | ACTAGTTGGTCAGCCGAGGTCACACACAATTCGG | 5.43
11 | TCTTGTAGATCAATAGAGATTAAGAAAGTGCGCT | 0.374
12 | ACTAGTTGGTCAGCTGAGGTCAGACACAATTCGG | 4.31
13 | AGAACGAGGGCACGCTGAGTTGATAGAAGAGTAG | 1.28
14 | ACTCGGAGGCCAAAGGTCAGAGCTACGCCAGTGA | 4.9
15 | TATACAGCGTCAAAGGCCAGAGTACGAATGTCGA | -0.442
16 | AGAACGAGGGCACGCTTAGTTGATAGCAGAGTAG | 0.718
17 | GCTTACGGGTCAAAGCTTATAGCATGAATAGAAT | 2.98
18 | TGTCAAAGTTCAAAGGTAACATAAGTATCCACAC | 5.72
19 | AGTCAAAGTTCATCTAGGTACCGTAAGATATGCT | 5.28
20 | CCTAGTTGGTCAAGGTCACACAAGCTATAGGTAC | 4.47

Row | Sequence | PBM binding z-score
21 | ATATGTAGGTTATCGGGACATTCAGTTTGCGCAT | 0.647
22 | CCTCACGGGTCAAGGTTATAGCACGGGTGGTACG | 3.03
23 | TCATATTGGTAAACAGGTGAAAGTCCGTAAGTTA | 1.03
24 | CTCGAAAGGTCGGTCGAGGTGAGTATACGGATAA | 3.08
25 | CGTCCAAGGTCATAGGAGGTCAGTTAAGACAGAT | 6.47
26 | GATACAGGGTCAGCTAGAGGCCAGAGTTTGGAAA | 3.41
27 | GCTAGTTGGTCAGTAAAAGGTCACACATCGGTCG | 4.7
28 | TCATATAGGTAAAAGGTGGAAGTCGGTGTGGTAA | 0.586
29 | GCAGACAGGTGAAACGCAGGAAACTCAGGGTGGC | -0.387
30 | CCTGCTAGATCAATGGTCAGCTAAAGCAGCTCGC | -0.879
31 | GTACCAGGGTGAATAGGTCGTTGATGAGTAGGCG | 0.92
32 | TCATATAGGTCAATGCTAGGTGAAAGTCCGATCT | 2.78
33 | GCTAGCTGGCCATTTGGGTCACTCAATGACGGGC | -0.0667
34 | TCATATAGGTAAACGTGAAAGTCGAACGATATGA | 0.122
35 | CAAACTAGGTCAAAGGTCTAAGTCGAGCCAACCA | 3.11
36 | GCTTACGGGTCATAGGTTATAGCATGAATAGAAT | 3.94
37 | CAAACTAGGTCACGAAAGGTCAAAGACGAATGAC | 7.05
38 | CGTCCCAGGTCAATGCTAGGTCAGTGAAAGCATT | 3.21
39 | TCTCGGAGGACACGAACGGTCAGAGCTCGACATC | -0.215
40 | CCGACTGGGGCATAATGTTACCATAAGCCAGCCC | -0.537
